Unmarked numbers belong to inactive results. For some of these results: Potency and affinity values are given separately. Active and inactive are the calls of the source. Unless noted, no rule for the calls is given here.

One may read the inhibition as the change of the read-out against control, counted positive when it falls.

Assay [1] in a line: antimalarial activity against Dd2 strain (AID 2302;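 active = growth inhibition above 50% at the single 2 µM test dose, taken to imply half-maximal potency below 2 µM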;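 also: 0% = DMSO untreated growth and 100% = chloroquine plus artemisinin killed control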). The following applies: P. falciparum Dd2 in RBCs, LDH growth readout, 72 h; at 2 µM; active compounds read high.
A short description of assay [2]: HepG2 cytotoxicity, primary screen, cytotoxicity control for P. falciparum antimalarial project, cell-based, ATP luminescence (AID 2303;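 active = inhibition above 50%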;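 also: 0% = DMSO wells and 100% = digitonin-killed cells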). The following applies: HepG2 viability, 24-48 h, at 10 µM, active compounds read high.
For assay [3], the target named is L-lactate dehydrogenase (Plasmodium falciparum (isolate CDC / Honduras)) (UniProt Q27743). Put plainly: PfLDH activity inhibition – cell lysate, 3D7 strain, counter-screen for P. falciparum growth inhibition project (AID 2304).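 Also: 0% = vehicle and 100% = reference inhibitor.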 The following applies: P. falciparum 3D7 crude extract, LDH APAD/NBT absorbance; at 2 µM; active compounds read high. For orientation: A counterscreen serves to expose hits that act by an unwanted route or on another target.

Assay [4] can be described thus: inhibition of 3D7 malaria parasite growth – strain 3D7 (AID 2306).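 Also: 0% = DMSO wells and 100% = chloroquine plus artemisinin control wells.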 The following applies: P. falciparum 3D7 erythrocytic growth, LDH absorbance, 72 h; at 2 µM; active compounds read high.
Assay [5] deals with Calcium-dependent protein kinase 1 (Plasmodium falciparum (isolate 3D7)) (UniProt P62344). The assay is described as follows: PfCDPK1 kinase inhibitors, biochemical, TCAMS library (AID 1159585; cut-off not given, nearly all actives have IC50 up to about 0.98 µM;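 also: inhibitors leave more ATP so luminescence rises with inhibition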). The following applies: recombinant PfCDPK1, Kinase-Glo ATP depletion luminescence. On the technique in general: Kinase-Glo reads ATP consumption through a luciferase reaction.
Assay [6] concerns the target Plasmodium falciparum protein kinase 6 (PK6, PF3D7_1337100) (UniProt Q8IDW1). Put plainly: PfPK6 kinase inhibitors, biochemical, TCAMS library (AID 1159586). The note with it: recombinant PfPK6, Kinase-Glo ATP depletion luminescence.
In assay [7] the target is Protein kinase 7 (PK7), Plasmodium falciparum 3D7 (PF3D7_0213400) (UniProt Q7YTF7). Put plainly: inhibition of Plasmodium PK7 catalytic activity – biochemical, TCAMS antimalarial set, Kinase-Glo luminescence (AID 1159587). The note with it: recombinant PfPK7, Kinase-Glo ATP depletion luminescence.
For assay [8], the target named is Calcium-dependent protein kinase 4 (Plasmodium falciparum (isolate 3D7)) (UniProt Q8IBS5). Put plainly: PfCDPK4 kinase inhibitors, biochemical, TCAMS library (AID 1159588; cut-off not given, nearly all actives have IC50 up to about 0.91 µM). The following applies: recombinant PfCDPK4, Kinase-Glo ATP depletion luminescence.
Calcium-dependent protein kinase 4 (Plasmodium falciparum (isolate 3D7)), sequence (Q8IBS5 whole entry, looked up): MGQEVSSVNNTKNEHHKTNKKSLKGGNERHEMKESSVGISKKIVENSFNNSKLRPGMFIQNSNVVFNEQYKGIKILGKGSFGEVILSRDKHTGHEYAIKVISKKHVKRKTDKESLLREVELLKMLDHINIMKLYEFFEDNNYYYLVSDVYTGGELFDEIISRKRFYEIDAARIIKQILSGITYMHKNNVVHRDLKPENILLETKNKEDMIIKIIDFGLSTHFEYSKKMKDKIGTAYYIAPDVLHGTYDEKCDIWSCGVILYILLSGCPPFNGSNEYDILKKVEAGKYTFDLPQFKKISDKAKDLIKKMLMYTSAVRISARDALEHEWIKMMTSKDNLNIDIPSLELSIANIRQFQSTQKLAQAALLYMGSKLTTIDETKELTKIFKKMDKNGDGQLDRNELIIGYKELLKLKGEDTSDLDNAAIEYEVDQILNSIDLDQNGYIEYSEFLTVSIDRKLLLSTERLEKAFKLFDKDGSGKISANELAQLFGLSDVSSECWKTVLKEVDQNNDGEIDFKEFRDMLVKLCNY

Protein kinase 7 (PK7), Plasmodium falciparum 3D7 (PF3D7_0213400), sequence (Q7YTF7 1-343): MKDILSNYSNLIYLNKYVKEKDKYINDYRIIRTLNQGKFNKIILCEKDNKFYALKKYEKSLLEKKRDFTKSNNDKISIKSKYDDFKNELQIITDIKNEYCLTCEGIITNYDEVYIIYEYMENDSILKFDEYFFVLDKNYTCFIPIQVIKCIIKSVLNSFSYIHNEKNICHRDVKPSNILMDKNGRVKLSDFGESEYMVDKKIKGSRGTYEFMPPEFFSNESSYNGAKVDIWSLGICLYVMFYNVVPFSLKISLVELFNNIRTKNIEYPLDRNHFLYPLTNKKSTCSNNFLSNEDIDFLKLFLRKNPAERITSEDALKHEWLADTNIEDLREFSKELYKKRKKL
Plasmodium falciparum protein kinase 6 (PK6, PF3D7_1337100), sequence (Q8IDW1 1-305): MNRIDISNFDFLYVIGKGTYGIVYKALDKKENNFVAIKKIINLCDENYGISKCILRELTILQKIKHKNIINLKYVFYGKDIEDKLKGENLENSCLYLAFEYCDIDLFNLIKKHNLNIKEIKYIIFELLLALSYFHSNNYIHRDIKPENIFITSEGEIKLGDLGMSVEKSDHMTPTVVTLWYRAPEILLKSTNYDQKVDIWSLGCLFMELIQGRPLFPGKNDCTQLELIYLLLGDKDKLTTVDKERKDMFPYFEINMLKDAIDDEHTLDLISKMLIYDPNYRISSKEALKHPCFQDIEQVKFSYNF
L-lactate dehydrogenase (Plasmodium falciparum (isolate CDC / Honduras)), sequence (Q27743 whole entry, looked up): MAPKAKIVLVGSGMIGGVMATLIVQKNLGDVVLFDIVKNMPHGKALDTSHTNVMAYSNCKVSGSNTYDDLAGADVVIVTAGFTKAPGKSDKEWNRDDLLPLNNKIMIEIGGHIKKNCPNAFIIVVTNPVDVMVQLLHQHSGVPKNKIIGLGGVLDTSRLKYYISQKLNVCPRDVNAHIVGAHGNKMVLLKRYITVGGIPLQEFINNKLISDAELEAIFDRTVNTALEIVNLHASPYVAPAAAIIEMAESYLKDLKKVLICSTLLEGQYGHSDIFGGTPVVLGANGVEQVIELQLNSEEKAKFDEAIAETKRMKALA
Calcium-dependent protein kinase 1 (Plasmodium falciparum (isolate 3D7)), sequence (P62344 whole entry, looked up): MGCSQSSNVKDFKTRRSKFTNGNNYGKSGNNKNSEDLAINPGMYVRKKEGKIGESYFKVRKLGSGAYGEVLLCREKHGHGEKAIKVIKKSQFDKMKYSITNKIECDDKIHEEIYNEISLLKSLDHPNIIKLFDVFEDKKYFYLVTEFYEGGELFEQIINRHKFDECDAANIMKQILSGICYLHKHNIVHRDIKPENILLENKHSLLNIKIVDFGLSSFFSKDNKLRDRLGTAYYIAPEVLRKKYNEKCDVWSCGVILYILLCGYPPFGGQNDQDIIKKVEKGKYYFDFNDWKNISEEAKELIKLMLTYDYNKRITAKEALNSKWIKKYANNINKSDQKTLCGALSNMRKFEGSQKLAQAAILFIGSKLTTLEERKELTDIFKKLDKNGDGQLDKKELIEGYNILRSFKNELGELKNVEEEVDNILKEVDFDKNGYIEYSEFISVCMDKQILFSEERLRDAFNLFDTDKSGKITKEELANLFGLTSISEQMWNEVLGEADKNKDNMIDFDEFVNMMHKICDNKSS

Take `COc1ccc(CCN2CC[C@H](Nc3nc(-c4ccc(F)c(F)c4)nc4ccccc34)C2)cc1S(N)(=O)=O`: the values for the growth inhibition in assay [1] and in assay [4] were 64% (active) and 99% (active), respectively. The inhibition is 18% in assay [2] and -8% in assay [3]. Besides, the outcome in assay [5], in assay [6], in assay [7] and in assay [8] was inactive.

Regarding `O=C(CC(=O)Nc1cc(Cl)cc(Cl)c1)Nc1cc(Cl)cc(Cl)c1`, the values for the growth inhibition in assay [1] and in assay [4] were 96% (active) and 95% (active), respectively. Further, the inhibition in assay [2] is -4%; in assay [3], -2%. Moreover, the result in assay [5], in assay [6], in assay [7] and in assay [8] was inactive.

Turning to `COCCNCc1ccc(-c2ccc(CNC3CCN(Cc4ccccc4)CC3)cc2)cc1`, the growth inhibition in assay [1] is 61% (active); in assay [4], 100% (active). In addition, the inhibition is 22% in assay [2] and -4% in assay [3]. For the same compound, the result in assay [5], in assay [6], in assay [7] and in assay [8] was inactive.

With `CCOc1ccc(C(=O)Nc2cc3c(c(C(F)(F)F)c2)CCNC3)cc1Cl`, the figures for the growth inhibition in assay [1] and in assay [4] were 1% and 91% (active), respectively. Also, the inhibition in assay [2] is 4%; in assay [3] it was -4%. Moreover, the result in assay [5], in assay [6], in assay [7] and in assay [8] was inactive.

`COc1c(C)[nH]c(C)c(-c2ccc(Oc3cccc(C(F)(F)F)c3)cc2)c1=O`: the figures for the growth inhibition in assay [1] and in assay [4] were 96% (active) and 98% (active), respectively. In addition, the inhibition in assay [2] was 40%; in assay [3], 3%. Further, the result in assay [5], in assay [6], in assay [7] and in assay [8] was inactive.

`CCN(C1CCCCC1)S(=O)(=O)c1ccc(OC)c(N2CCN(C(=O)C(Cl)(Cl)Cl)CC2)c1`: the growth inhibition in assay [1] is 85% (active); in assay [4], 100% (active). For the same compound, the inhibition in assay [2] was 0%; in assay [3], 3%. The outcome in assay [5], in assay [6], in assay [7] and in assay [8] was inactive.

With `COc1cc(Cn2ccc3c4c(N)nc(N)nc4ccc32)cc(OC)c1OC`, the growth inhibition is 97% (active) in assay [1] and 94% (active) in assay [4]. Moreover, the inhibition in assay [2] was 66% (active); in assay [3] it was 3%. The result in assay [5], in assay [6], in assay [7] and in assay [8] was inactive.

In the case of `COc1ccc(-c2cncc3ccc(C(=O)NCc4ccncc4)nc23)cc1`, the growth inhibition in assay [1] was 98% (active); in assay [4] it was 100% (active). The inhibition in assay [2] was 25%; in assay [3], 0%. Moreover, the result in assay [5], in assay [6], in assay [7] and in assay [8] was inactive.

As to `O=C(Nc1cccc(-c2ccc(CN3CCC(O)CC3)cc2)c1)c1ccc(Cl)cc1`, the growth inhibition is 8% in assay [1] and 95% (active) in assay [4]. Moreover, the inhibition in assay [2] was 46%; in assay [3], 4%. For the same compound, the result in assay [5], in assay [6], in assay [7] and in assay [8] was inactive.

On to `Cc1ccc(Cc2c(N)nc3nc(N)nc(N)c3c2C)cc1`, for which the growth inhibition in assay [1] was 8%; in assay [4] it was 95% (active). Besides, the inhibition is 59% (active) in assay [2] and 4% in assay [3]. Also, the result in assay [5], in assay [6], in assay [7] and in assay [8] was inactive.

For `Cc1ccc(/C=C/C(=O)N2CCC(CCN3CCC(c4c[nH]c5ccccc45)CC3)CC2)cc1C`, the results for the growth inhibition in assay [1] and in assay [4] were 5% and 94% (active), respectively. Besides, the inhibition was 50% (active) in assay [2] and -2% in assay [3]. In addition, the result in assay [5], in assay [6], in assay [7] and in assay [8] was inactive.

For `O=C1Nc2cccc3c2C1(CCCCCN1CCC(c2c[nH]c4ccncc24)CC1)CCC3` (stereo not given), the growth inhibition is 3% in assay [1] and 95% (active) in assay [4]. Moreover, the inhibition in assay [2] is 8%; in assay [3] it was 6%. The result in assay [5], in assay [6], in assay [7] and in assay [8] was inactive.

As to `CC1CN(Cc2ccc(-c3ccc(-c4nc5ccccc5[nH]4)cc3)cc2)CC(C)O1` (stereo not given), the growth inhibition in assay [1] is 96% (active); in assay [4] it was 98% (active). The inhibition in assay [2] is 48%; in assay [3], 3%. The outcome in assay [5], in assay [6], in assay [7] and in assay [8] was inactive.

On to `CCN(CC)CCOc1ccc(C(O)(C#CC(O)(c2ccc(C)cc2)c2ccc(OCCN(CC)CC)cc2)c2ccc(C)cc2)cc1` (stereo not given), for which the results for the growth inhibition in assay [1] and in assay [4] were 98% (active) and 97% (active), respectively. The inhibition in assay [2] is 94% (active); in assay [3] it was 6%. The outcome in assay [5], in assay [6], in assay [7] and in assay [8] was inactive.

Regarding `Fc1cccc(Nc2nc(NCc3ccc(OCc4ccccc4)cc3)nc(Nc3cccc(F)c3)n2)c1`, the growth inhibition in assay [1] is 14%; in assay [4], 84% (active). Moreover, the inhibition was 5% in assay [2] and 1% in assay [3]. The result in assay [5], in assay [6], in assay [7] and in assay [8] was inactive.

With `CCCCCCCc1c(C)[nH]c2c(OC)cccc2c1=O`, the growth inhibition in assay [1] is 85% (active); in assay [4], 89% (active). In addition, the inhibition in assay [2] is -5%; in assay [3], 5%. Besides, the result in assay [5], in assay [6], in assay [7] and in assay [8] was inactive.

`O=C(Nc1ccccc1O)c1ccc(S(=O)(=O)c2ccc(Cl)cc2)cc1`: the growth inhibition in assay [1] was 85% (active); in assay [4], 90% (active). The inhibition was 18% in assay [2] and -7% in assay [3]. The result in assay [5], in assay [6], in assay [7] and in assay [8] was inactive.

For the compound `CC(=O)Nc1nc(C(=O)Nc2ccc(-c3cccc(-c4nc5ccccc5[nH]4)c3)cc2)cs1`, the values for the growth inhibition in assay [1] and in assay [4] were 83% (active) and 99% (active), respectively. The figures for the inhibition in assay [2] and in assay [3] were 68% (active) and -10%, respectively. For the same compound, the outcome in assay [5], in assay [6], in assay [7] and in assay [8] was inactive.

As for `CCCCCCOc1ccc(N2C(N)=NC(N)=NC2(C)C)cc1`, the results for the growth inhibition in assay [1] and in assay [4] were 0% and 98% (active), respectively. In addition, the inhibition is 5% in assay [2] and 7% in assay [3]. Moreover, the result in assay [5], in assay [6], in assay [7] and in assay [8] was inactive.

Take `CCOC(=O)c1cc(C(=O)OC)c2ccccn12`: the growth inhibition is 2% in assay [1] and 97% (active) in assay [4]. Further, the inhibition is 44% in assay [2] and -2% in assay [3]. Besides, the result in assay [5], in assay [6], in assay [7] and in assay [8] was inactive.

The record behind these values is PubChem BioAssay.
